From PMC4336329 (PLoS ONE, 2015) come the findings set out here.

In all, about 310,000 compounds went through this assay and about 14,000 (4.5%) showed an effect of 50% or more. Effects have a minus sign here. For the sample, strong results were picked, then their nearest neighbours and some compounds at random.
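Note: peak tail current of the secondary pulse compared with the same well before compound.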

In this assay the target is human ether-à-go-go-related gene (hERG) potassium channel (human, UniProt Q12809). Briefly: primary screen, population patch clamp on CHO cells stably expressing hERG; higher = less effect of the substance.
human ether-à-go-go-related gene (hERG) potassium channel, sequence (Q12809 whole entry, looked up): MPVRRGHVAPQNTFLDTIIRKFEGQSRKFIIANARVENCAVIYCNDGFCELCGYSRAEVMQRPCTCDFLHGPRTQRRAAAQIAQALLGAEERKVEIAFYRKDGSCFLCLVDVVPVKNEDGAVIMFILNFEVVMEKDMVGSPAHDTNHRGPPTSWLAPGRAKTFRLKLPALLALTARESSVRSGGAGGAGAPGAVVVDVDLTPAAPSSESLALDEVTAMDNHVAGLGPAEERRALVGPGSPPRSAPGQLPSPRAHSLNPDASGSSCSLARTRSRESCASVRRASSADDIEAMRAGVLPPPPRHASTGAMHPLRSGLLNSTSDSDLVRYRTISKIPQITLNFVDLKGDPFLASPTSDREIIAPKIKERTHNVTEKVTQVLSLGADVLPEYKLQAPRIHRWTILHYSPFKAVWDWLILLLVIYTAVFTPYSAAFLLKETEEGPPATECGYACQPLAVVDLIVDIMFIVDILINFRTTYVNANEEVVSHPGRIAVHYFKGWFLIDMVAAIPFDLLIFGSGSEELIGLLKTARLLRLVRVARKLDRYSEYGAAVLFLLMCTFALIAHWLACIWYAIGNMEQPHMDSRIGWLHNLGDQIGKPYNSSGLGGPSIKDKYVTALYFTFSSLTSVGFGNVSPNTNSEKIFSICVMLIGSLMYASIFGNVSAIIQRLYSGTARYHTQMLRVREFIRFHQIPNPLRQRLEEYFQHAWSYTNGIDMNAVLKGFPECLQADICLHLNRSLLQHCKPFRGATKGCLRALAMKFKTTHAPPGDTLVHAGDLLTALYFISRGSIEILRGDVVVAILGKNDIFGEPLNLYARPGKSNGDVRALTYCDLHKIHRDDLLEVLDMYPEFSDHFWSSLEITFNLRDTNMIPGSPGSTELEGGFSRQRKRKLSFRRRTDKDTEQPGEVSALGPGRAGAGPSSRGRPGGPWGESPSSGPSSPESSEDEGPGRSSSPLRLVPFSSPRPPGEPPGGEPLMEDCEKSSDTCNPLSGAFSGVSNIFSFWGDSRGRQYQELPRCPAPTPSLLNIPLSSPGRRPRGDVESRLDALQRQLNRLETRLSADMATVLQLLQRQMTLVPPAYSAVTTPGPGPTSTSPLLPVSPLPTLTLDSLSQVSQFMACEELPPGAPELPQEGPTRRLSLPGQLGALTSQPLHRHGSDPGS
For the compound `CC(NS(=O)(=O)c1ccc(Br)cc1)C(c1cccs1)N1CCN(C)CC1` (stereo not shown), the “hERG current change (%, negative = inhibition) at 10uM” value is recorded as -53.2%.

As for `CSc1ccccc1NC(=O)CN(C)C(=O)Cc1c[nH]c2ccccc12`, the “hERG current change (%, negative = inhibition) at 10uM” value was -0.585%.

With `CCCn1c(=NC(C)=O)c(C(=O)OCC)cc2c(=O)n3ccccc3nc21`, the “hERG current change (%, negative = inhibition) at 10uM” value is -9.98%.

For `COCCN(C(=O)C1CC(=O)N(Cc2ccccc2)C1)c1nc(-c2ccc([N+](=O)[O-])cc2)cs1` (stereo not shown), the “hERG current change (%, negative = inhibition) at 10uM” value is given as -29.7%.

As to `COc1ccc(C(=O)NCc2ncccc2C)cc1OC1CCN(C(C)=O)CC1`, the “hERG current change (%, negative = inhibition) at 10uM” value amounted to 9.32%.

In the case of `COc1ccc(OCC(=O)NCc2ccc(Cl)cc2)cc1`, the “hERG current change (%, negative = inhibition) at 10uM” value amounted to 1.55%.

As to `CC(C)Sc1nnc(-c2c[nH]c3ccccc23)n1C`, the “hERG current change (%, negative = inhibition) at 10uM” value is on record as 1.3%.

Take `N#C/C(=N\Nc1ccc([N+](=O)[O-])cc1)C(N)=S`: the “hERG current change (%, negative = inhibition) at 10uM” value was 13.4%.

For `CC1=NN(C(N)=S)C(=O)C1N=Nc1ccccc1Cl` (stereo not shown), the “hERG current change (%, negative = inhibition) at 10uM” value turned out to be 20.2%.

As to `CCC(C(=O)NCCC1=CCCCC1)n1nc(C)c2c(C)n(-c3ccccc3)nc2c1=O` (stereo not shown), the “hERG current change (%, negative = inhibition) at 10uM” value is recorded as -48.6%.

For `CC1Cc2ccccc2N1S(=O)(=O)c1cccc(C(=O)NC2CC2)c1` (stereo not shown), the “hERG current change (%, negative = inhibition) at 10uM” value was -40%.

As to `O=c1c2ccccc2nc2n1C(CSc1ccc(F)cc1)CS2` (stereo not shown), the “hERG current change (%, negative = inhibition) at 10uM” value is on record as -33.3%.

In the case of `CCc1ccc(NC(=O)C(=O)NCC(O)c2ccccc2)cc1` (stereo not shown), the “hERG current change (%, negative = inhibition) at 10uM” value is 8.25%.

For the compound `Cc1nn(-c2ccccc2)c(N2CCCC2)c1C=O`, the “hERG current change (%, negative = inhibition) at 10uM” value was 2.49%.

In the case of `Cc1c(Cl)cccc1NC(=O)NN1CCN(C)CC1`, the “hERG current change (%, negative = inhibition) at 10uM” value worked out at -0.937%.

Regarding `CCn1c(Sc2ccc([N+](=O)[O-])cn2)nnc1-c1ccco1`, the “hERG current change (%, negative = inhibition) at 10uM” value is reported as -66.5%.

As to `CCOc1ccc(NCc2nc3ccccc3n2CCOc2ccccc2)cc1`, the “hERG current change (%, negative = inhibition) at 10uM” value worked out at -11.6%.

With `O=C(c1ccco1)N1CCN(c2ccc(Cl)cc2)CC1`, the “hERG current change (%, negative = inhibition) at 10uM” value is on record as -40.7%.

In the case of `COc1cc2c(cc1OC)CN(c1ccc([N+](=O)[O-])cc1C#N)CC2`, the “hERG current change (%, negative = inhibition) at 10uM” value is listed as -50%.

With `O=C(NCCc1c[nH]c2ccccc12)C1CCN(S(=O)(=O)c2ccccc2)CC1`, the “hERG current change (%, negative = inhibition) at 10uM” value is recorded as -17.1%.

In the case of `COc1ccc(OC)c(NC(=O)CSc2ccc3nnc(-c4cccnc4)n3n2)c1`, the “hERG current change (%, negative = inhibition) at 10uM” value was -61.1%.

On to `CCNc1nc(C(=O)O)nc(N2CCOCC2)n1`, for which the “hERG current change (%, negative = inhibition) at 10uM” value is on record as 10.7%.

On to `COc1ccc(OC)c(CNC(=O)C2CCN(S(=O)(=O)N3CCC(C)CC3)CC2)c1`, for which the “hERG current change (%, negative = inhibition) at 10uM” value was -31.8%.

In the case of `CCCCOC(=O)Cn1c(=O)oc2ccc(C)cc21`, the “hERG current change (%, negative = inhibition) at 10uM” value is given as 5.97%.

Consider `COc1cccc(OCC(O)CN2CCC(CN3C(=O)c4cccc5cccc(c45)C3=O)CC2)c1.Cl` (stereo not shown), for which the “hERG current change (%, negative = inhibition) at 10uM” value is listed as -72.3%.

With `O=C(O)C(=O)O.O=C(c1ccccc1)c1ccc(OCCCN2CCCCC2)cc1`, the “hERG current change (%, negative = inhibition) at 10uM” value is on record as -66.4%.

Take `COc1ccc(C2CC(c3cccs3)=NN2C(=O)CSc2nc3ccccc3s2)cc1` (stereo not shown): the “hERG current change (%, negative = inhibition) at 10uM” value is recorded as -6.91%.

With `CCOc1ccc(C2CC(c3cccc(OC)c3OC)n3nnnc3N2)cc1Cl` (stereo not shown), the “hERG current change (%, negative = inhibition) at 10uM” value was -19.2%.

Regarding `Cc1ccc(NC(=O)Cn2nnc(-c3ccc4c(c3)OCO4)n2)cc1F`, the “hERG current change (%, negative = inhibition) at 10uM” value was 11%.

For `CCN(Cc1ccncc1)C(=O)c1cc(COc2ccc(OC)cc2Cl)on1`, the “hERG current change (%, negative = inhibition) at 10uM” value is recorded as -22.6%.

Consider `Cc1cc(C)nc(N2CCN(c3nnnn3-c3ccccc3)CC2)n1`, for which the “hERG current change (%, negative = inhibition) at 10uM” value was 9.05%.

As to `CCN1CCN(c2ccc(S(=O)(=O)N3CCOCC3)cc2NC(=O)C(C)Oc2ccc(F)cc2)CC1` (stereo not shown), the “hERG current change (%, negative = inhibition) at 10uM” value is -57.4%.

As for `CC1CCCN(CCS(=O)(=O)c2ccccc2)C1` (stereo not shown), the “hERG current change (%, negative = inhibition) at 10uM” value is recorded as 3.59%.

Consider `Cc1ccc(S(=O)(=O)Nc2cc(-c3nn(C)c(=O)c4ccccc34)ccc2N2CCOCC2)cc1`, for which the “hERG current change (%, negative = inhibition) at 10uM” value was -57%.

`Cc1cc(S(=O)(=O)N2CCC(N3CCCCC3)CC2)ccc1-n1cnnn1`: the “hERG current change (%, negative = inhibition) at 10uM” value is reported as -1.17%.

Consider `COc1ccc(N(C(=O)CNC(=O)c2ccco2)C(C(=O)NC2CCCC2)c2ccncc2)cc1` (stereo not shown), for which the “hERG current change (%, negative = inhibition) at 10uM” value is on record as 13.1%.

`NC(=O)C1(N2CCCCC2)CCN(C(=O)c2ccc(C#CC3(O)CCCCC3)cc2)CC1`: the “hERG current change (%, negative = inhibition) at 10uM” value is recorded as -6.21%.

Turning to `CCOC(=O)/C(C#N)=C/c1cccc(C)c1`, the “hERG current change (%, negative = inhibition) at 10uM” value is 12.6%.

In the case of `CCOc1ccc(N2C(=O)CC(NCCc3ccncc3)C2=O)cc1` (stereo not shown), the “hERG current change (%, negative = inhibition) at 10uM” value is -5.67%.

For the compound `CCc1c(C)nc(SCC(=O)Nc2cccc(Br)c2)[nH]c1=O`, the “hERG current change (%, negative = inhibition) at 10uM” value was 16.3%.

As to `COc1ccccc1NC(=O)/C(=C/c1cccs1)NC(=O)c1ccco1`, the “hERG current change (%, negative = inhibition) at 10uM” value was found to be -33.1%.

For `CS(=O)(=O)Nc1ccc(C(=O)CC(=O)Nc2ccc([N+](=O)[O-])cc2)cc1`, the “hERG current change (%, negative = inhibition) at 10uM” value is on record as -60.7%.

For the compound `CCn1cc(-c2cc(C(F)(F)F)n3nc(C(=O)O)cc3n2)c(C)n1`, the “hERG current change (%, negative = inhibition) at 10uM” value is on record as -8.81%.
